The nature of test [1]: antimalarial activity against Dd2 strain (AID 2302;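 active = growth inhibition above 50% at the single 2 µM test dose, taken to imply half-maximal potency below 2 µM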;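 also: 0% = DMSO untreated growth and 100% = chloroquine plus artemisinin killed control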). The conditions noted are these: P. falciparum Dd2 in RBCs, LDH growth readout, 72 h; at 2 µM; active compounds read high.
The nature of test [2]: human hepatoma cell viability loss – ATP luminescence, cytotoxicity control for P. falciparum antimalarial project, primary screen (AID 2303;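 active = inhibition above 50%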;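 also: 0% = DMSO wells and 100% = digitonin-killed cells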). The note with it: HepG2 viability, 24-48 h, at 10 µM, active compounds read high.
Test [3] deals with L-lactate dehydrogenase (Plasmodium falciparum (isolate CDC / Honduras)) (UniProt Q27743). Put plainly: PfLDH activity inhibition – cell lysate, 3D7 strain, counter-screen for P. falciparum growth inhibition project (AID 2304).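 Also: 0% = vehicle and 100% = reference inhibitor.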 The note with it: P. falciparum 3D7 crude extract, LDH APAD/NBT absorbance; at 2 µM; active compounds read high. On the technique in general: Counterscreens check selectivity or assay interference.
Chain of L-lactate dehydrogenase (Plasmodium falciparum (isolate CDC / Honduras)) (Q27743 whole entry, looked up): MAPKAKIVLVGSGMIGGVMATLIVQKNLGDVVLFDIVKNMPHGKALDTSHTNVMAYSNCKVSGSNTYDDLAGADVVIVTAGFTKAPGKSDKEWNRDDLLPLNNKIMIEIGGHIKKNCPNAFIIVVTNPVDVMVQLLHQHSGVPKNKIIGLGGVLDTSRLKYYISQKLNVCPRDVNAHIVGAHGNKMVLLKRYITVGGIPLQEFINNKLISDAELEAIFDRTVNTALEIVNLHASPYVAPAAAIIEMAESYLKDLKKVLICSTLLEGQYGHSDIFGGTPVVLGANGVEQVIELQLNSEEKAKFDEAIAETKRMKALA

Test [4] in a line: inhibition of 3D7 malaria parasite growth – strain 3D7 (AID 2306).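 Also: 0% = DMSO wells and 100% = chloroquine plus artemisinin control wells.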 The conditions noted are these: P. falciparum 3D7 erythrocytic growth, LDH absorbance, 72 h; at 2 µM; active compounds read high.
The target of test [5] is Calcium-dependent protein kinase 1 (Plasmodium falciparum (isolate 3D7)) (UniProt P62344). Put plainly: PfCDPK1 kinase inhibitors, biochemical, TCAMS library (AID 1159585; cut-off not given, nearly all actives have IC50 up to about 0.98 µM;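 also: inhibitors leave more ATP so luminescence rises with inhibition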). The conditions noted are these: recombinant PfCDPK1, Kinase-Glo ATP depletion luminescence.
Chain of Calcium-dependent protein kinase 1 (Plasmodium falciparum (isolate 3D7)) (P62344 whole entry, looked up): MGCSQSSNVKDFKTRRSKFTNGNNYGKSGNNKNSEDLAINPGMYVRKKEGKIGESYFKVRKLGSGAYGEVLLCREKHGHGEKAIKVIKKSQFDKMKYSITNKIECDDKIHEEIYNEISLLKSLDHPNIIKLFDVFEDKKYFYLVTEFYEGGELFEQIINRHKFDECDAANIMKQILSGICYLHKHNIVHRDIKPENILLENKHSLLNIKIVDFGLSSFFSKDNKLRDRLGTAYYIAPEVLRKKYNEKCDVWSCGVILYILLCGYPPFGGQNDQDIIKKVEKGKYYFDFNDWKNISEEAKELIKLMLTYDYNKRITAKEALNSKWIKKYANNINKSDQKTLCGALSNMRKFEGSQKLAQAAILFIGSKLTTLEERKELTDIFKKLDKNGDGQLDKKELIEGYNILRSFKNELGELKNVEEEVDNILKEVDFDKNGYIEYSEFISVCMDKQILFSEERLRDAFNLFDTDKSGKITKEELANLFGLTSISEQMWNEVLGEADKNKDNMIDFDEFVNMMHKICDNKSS
The target of test [6] is Plasmodium falciparum protein kinase 6 (PK6, PF3D7_1337100) (UniProt Q8IDW1). The experiment in a line: PfPK6 kinase inhibitors, biochemical, TCAMS library (AID 1159586). The conditions noted are these: recombinant PfPK6, Kinase-Glo ATP depletion luminescence. (In general: Kinase-Glo measures the ATP left after a reaction by luminescence.)
Chain of Plasmodium falciparum protein kinase 6 (PK6, PF3D7_1337100) (Q8IDW1 1-305): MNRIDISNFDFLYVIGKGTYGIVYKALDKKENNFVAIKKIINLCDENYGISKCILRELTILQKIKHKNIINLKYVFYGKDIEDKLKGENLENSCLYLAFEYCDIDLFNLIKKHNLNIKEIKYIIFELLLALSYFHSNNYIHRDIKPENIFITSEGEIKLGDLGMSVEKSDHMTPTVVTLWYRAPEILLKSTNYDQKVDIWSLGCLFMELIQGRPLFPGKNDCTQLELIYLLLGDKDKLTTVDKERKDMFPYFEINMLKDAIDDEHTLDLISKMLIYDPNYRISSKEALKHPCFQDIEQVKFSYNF
Test [7] has as its target Protein kinase 7 (PK7), Plasmodium falciparum 3D7 (PF3D7_0213400) (UniProt Q7YTF7). Put plainly: inhibition of Plasmodium PK7 catalytic activity – biochemical, TCAMS antimalarial set, Kinase-Glo luminescence (AID 1159587). The note with it: recombinant PfPK7, Kinase-Glo ATP depletion luminescence.
Test [8] deals with Calcium-dependent protein kinase 4 (Plasmodium falciparum (isolate 3D7)) (UniProt Q8IBS5). The experiment in a line: PfCDPK4 kinase inhibitors, biochemical, TCAMS library (AID 1159588; cut-off not given, nearly all actives have IC50 up to about 0.91 µM). The note with it: recombinant PfCDPK4, Kinase-Glo ATP depletion luminescence.
Chain of Calcium-dependent protein kinase 4 (Plasmodium falciparum (isolate 3D7)) (Q8IBS5 whole entry, looked up): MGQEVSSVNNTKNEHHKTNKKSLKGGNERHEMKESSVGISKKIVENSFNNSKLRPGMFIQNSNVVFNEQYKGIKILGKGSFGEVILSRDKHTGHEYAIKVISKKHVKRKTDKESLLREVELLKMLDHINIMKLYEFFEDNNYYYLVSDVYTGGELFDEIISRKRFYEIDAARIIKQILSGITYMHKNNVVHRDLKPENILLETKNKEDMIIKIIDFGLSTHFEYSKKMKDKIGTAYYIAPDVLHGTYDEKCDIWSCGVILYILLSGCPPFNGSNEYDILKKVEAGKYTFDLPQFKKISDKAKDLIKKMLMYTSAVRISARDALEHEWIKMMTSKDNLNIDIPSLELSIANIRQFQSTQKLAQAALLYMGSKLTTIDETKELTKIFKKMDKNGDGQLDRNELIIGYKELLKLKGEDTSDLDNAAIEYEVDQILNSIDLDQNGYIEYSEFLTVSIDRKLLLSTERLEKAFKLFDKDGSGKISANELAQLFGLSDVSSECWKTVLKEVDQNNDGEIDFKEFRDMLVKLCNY

Values without a mark were called inactive. For some of these results: Measured potencies and affinities stand elsewhere. The source made the active and inactive calls. Unless noted, no rule for the calls is given here.

Chain of Protein kinase 7 (PK7), Plasmodium falciparum 3D7 (PF3D7_0213400) (Q7YTF7 1-343): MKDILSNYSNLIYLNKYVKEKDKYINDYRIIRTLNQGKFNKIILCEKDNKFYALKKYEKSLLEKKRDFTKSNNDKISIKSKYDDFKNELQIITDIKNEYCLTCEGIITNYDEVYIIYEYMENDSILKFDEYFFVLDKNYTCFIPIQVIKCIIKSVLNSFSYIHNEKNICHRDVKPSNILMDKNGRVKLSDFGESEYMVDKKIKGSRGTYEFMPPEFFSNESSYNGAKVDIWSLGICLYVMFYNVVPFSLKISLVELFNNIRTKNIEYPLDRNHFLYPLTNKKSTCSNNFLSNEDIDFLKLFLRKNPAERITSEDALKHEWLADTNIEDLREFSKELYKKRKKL

By inhibition is commonly meant the change of the read-out against control, counted positive when it falls. For `N#Cc1ccc(N[C@@H](CC2CCCCC2)C(=O)NCc2cc(Cl)cc(Cl)c2)c2ccccc12`, the results for the growth inhibition in test [1] and in test [4] were 88% (active) and 94% (active), respectively. Moreover, the inhibition was 34% in test [2] and 0% in test [3]. Moreover, the result in test [5], in test [6], in test [7] and in test [8] was inactive.
As to `Cc1ccc(N)cc1-c1nc(NC2CC(C)(C)NC(C)(C)C2)nc2c1ccc(=O)n2-c1c(F)cccc1F`, the growth inhibition in test [1] is 1%; in test [4], 98% (active). Also, the inhibition was 0% in test [2] and -5% in test [3]. The outcome in test [5], in test [6], in test [7] and in test [8] was inactive.
Regarding `O=C(NCCCCN1CCC(c2ccc3c(c2O)CCCC3)CC1)c1ccc(NC(=O)c2ccc(Cl)cc2)cc1`, the growth inhibition in test [1] and in test [4] was 100% (active) each time. Further, the figures for the inhibition in test [2] and in test [3] were 99% (active) and -2%, respectively. The result in test [5], in test [6], in test [7] and in test [8] was inactive.
Consider `O=S(=O)(c1c(Cl)cc(Cl)cc1Cl)N1CCCCC(c2ccc(F)c(F)c2)=N1`, for which the growth inhibition is 65% (active) in test [1] and 87% (active) in test [4]. The inhibition in test [2] was 5%; in test [3], -1%. Besides, the outcome in test [5], in test [6], in test [7] and in test [8] was inactive.
For the compound `COc1cccc(C(=O)NCCOc2ccccc2)c1Oc1ccccc1`, the growth inhibition in test [1] and in test [4] was 98% (active) each time. Further, the inhibition in test [2] was 14%; in test [3], -4%. The result in test [5], in test [6], in test [7] and in test [8] was inactive.
Consider `Cc1ccc(NC(=O)c2ccc(Cl)cc2)cc1-c1ccc(C(=O)Nc2ccncc2)cc1`, for which the growth inhibition in test [1] was 5%; in test [4], 98% (active). Also, the inhibition in test [2] is 36%; in test [3] it was 3%. Also, the outcome in test [5], in test [6], in test [7] and in test [8] was inactive.
Regarding `Oc1cc2c(cc1CN1CCN(Cc3ccc(Cl)s3)CC1)CCC2`, the figures for the growth inhibition in test [1] and in test [4] were 76% (active) and 98% (active), respectively. Further, the inhibition was 7% in test [2] and -3% in test [3]. Also, the result in test [5], in test [6], in test [7] and in test [8] was inactive.
As to `COc1ccc2nccc([C@@H](O)CN3CCC(NCCOc4cc(F)cc(F)c4)CC3)c2c1`, the growth inhibition is 86% (active) in test [1] and 101% (active) in test [4]. The inhibition in test [2] was 10%; in test [3] it was -3%. Besides, the result in test [5], in test [6], in test [7] and in test [8] was inactive.
As for `O=c1cc(NCCCNCc2[nH]c3cc(Cl)ccc3c2Cl)[nH]c2ccccc12`, the growth inhibition in test [1] is 1%; in test [4], 91% (active). In addition, the inhibition was 5% in test [2] and -2% in test [3]. Further, the outcome in test [5], in test [6], in test [7] and in test [8] was inactive.
Turning to `CCCC(=O)Nc1ccc(OCCCCN(Cc2ccccc2C(F)(F)F)c2ccc(C(F)(F)F)c(C#N)c2)cc1`, the growth inhibition in test [1] and in test [4] was 94% (active) in each case. For the same compound, the inhibition in test [2] was 6%; in test [3], 0%. Further, the outcome in test [5], in test [6], in test [7] and in test [8] was inactive.
On to `CCCCn1c(=N)c(C(=O)NCc2cccnc2)cc2c(=O)n3cccc(C)c3nc21`, for which the growth inhibition in test [1] was 47%; in test [4], 101% (active). Also, the values for the inhibition in test [2] and in test [3] were 7% and -2%, respectively. Further, the outcome in test [5], in test [6], in test [7] and in test [8] was inactive.
Consider `Cc1cccc2[nH]c(-c3ccc(-c4cccc(CN5CCN(CCN6CCOCC6)CC5)c4)s3)nc12`, for which the growth inhibition in test [1] was 83% (active); in test [4], 101% (active). In addition, the inhibition in test [2] is 33%; in test [3], -2%. Further, the outcome in test [5], in test [6], in test [7] and in test [8] was inactive.
As to `CCOC(=O)c1c(NC(NC(=O)c2ccc(C(C)(C)C)cc2)C(Cl)(Cl)Cl)sc2c1CCCC2` (stereo not given), the growth inhibition in test [1] is 94% (active); in test [4], 98% (active). For the same compound, the figures for the inhibition in test [2] and in test [3] were 1% and -3%, respectively. The outcome in test [5], in test [6], in test [7] and in test [8] was inactive.
`CC(CNc1ccnc(Nc2ccc3[nH]c(=O)[nH]c3c2)n1)c1ccccc1` (stereo not given): the growth inhibition is 2% in test [1] and 99% (active) in test [4]. The inhibition was 50% (active) in test [2] and 6% in test [3]. Besides, the outcome in test [5], in test [6], in test [7] and in test [8] was inactive.
Turning to `CC[C@H](NC(=O)c1c(CC2CCN(CC(C)=O)CC2)c(-c2ccccc2)nc2ccccc12)c1ccccc1`, the growth inhibition was 96% (active) in test [1] and 97% (active) in test [4]. Besides, the inhibition is 7% in test [2] and 3% in test [3]. Besides, the result in test [5], in test [6], in test [7] and in test [8] was inactive.
`CCCC(C)NC(=O)[C@H](Cc1ccccc1)NC(=O)c1ccc(O)c(-c2ccc(OC)cc2)c1` (stereo not given in full): the growth inhibition in test [1] was 1%; in test [4], 85% (active). The inhibition in test [2] is 12%; in test [3], 2%. For the same compound, the result in test [5], in test [6], in test [7] and in test [8] was inactive.
On to `CO/C(=C\C=C/c1cc2cc(Cl)c(Cl)cc2[nH]1)C(=O)NC1CC(C)(C)N(C)C(C)(C)C1`, for which the growth inhibition in test [1] is 34%; in test [4], 93% (active). Besides, the values for the inhibition in test [2] and in test [3] were 65% (active) and -1%, respectively. Moreover, the result in test [5], in test [6], in test [7] and in test [8] was inactive.
In the case of `FC(F)(F)c1ccc2nc(-c3cccc(-c4cccc(CNCc5cnn(-c6ccccc6)n5)c4)c3)[nH]c2c1`, the figures for the growth inhibition in test [1] and in test [4] were 28% and 100% (active), respectively. For the same compound, the figures for the inhibition in test [2] and in test [3] were 6% and -5%, respectively. Besides, the outcome in test [5], in test [6], in test [7] and in test [8] was inactive.
With `CCc1ccc(C2CCN(CCCCNC(=O)c3ccc(-c4ccc(C#N)cc4)cc3)CC2)c(OCCO)c1`, the results for the growth inhibition in test [1] and in test [4] were 61% (active) and 94% (active), respectively. Moreover, the values for the inhibition in test [2] and in test [3] were 24% and -4%, respectively. For the same compound, the outcome in test [5], in test [6], in test [7] and in test [8] was inactive.
Consider `Cc1cccc2[nH]c(-c3ccc(-c4cccc(CN5CCC(C(N)=O)CC5)c4)cc3)nc12`, for which the growth inhibition is 16% in test [1] and 87% (active) in test [4]. The inhibition in test [2] was 9%; in test [3], 6%. The result in test [5], in test [6], in test [7] and in test [8] was inactive.

The values above are taken from PubChem BioAssay.
